The results in this text go back to PubChem BioAssay AID493194 (Broad Institute, 2011).

Potency and affinity values are given separately. Records with an inconclusive call do not appear. Entries that show only a call come without a potency. Active and inactive are the calls of the source.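 How the source made its calls: active means a valid curve of falling signal whose half-effect concentration is at most ten times the top tested dose; inconclusive means flat curve at 30 to 70% inhibition, or poor fit; inactive means signal rise, flat within 30%, or potency beyond limit.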

Sequence of Scavenger receptor class B member 1 (Mus musculus) (Q61009 whole entry, looked up): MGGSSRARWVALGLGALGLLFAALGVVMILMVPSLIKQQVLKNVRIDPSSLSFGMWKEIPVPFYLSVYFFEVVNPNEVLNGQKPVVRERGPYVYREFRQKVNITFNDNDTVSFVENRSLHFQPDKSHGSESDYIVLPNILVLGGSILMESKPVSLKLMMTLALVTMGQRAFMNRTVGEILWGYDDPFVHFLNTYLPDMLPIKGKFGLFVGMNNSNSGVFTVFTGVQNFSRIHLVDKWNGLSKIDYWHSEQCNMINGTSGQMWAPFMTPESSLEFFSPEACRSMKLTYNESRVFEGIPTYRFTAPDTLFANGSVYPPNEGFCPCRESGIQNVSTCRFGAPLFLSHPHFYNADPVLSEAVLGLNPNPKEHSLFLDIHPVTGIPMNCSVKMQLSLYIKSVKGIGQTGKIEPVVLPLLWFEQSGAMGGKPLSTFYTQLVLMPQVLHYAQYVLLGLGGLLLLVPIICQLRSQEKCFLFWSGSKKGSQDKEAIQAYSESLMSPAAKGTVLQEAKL

This assay addresses Scavenger receptor class B member 1 (Mus musculus) (UniProt Q61009). In words: inhibitors of SR-BI mediated HDL lipid uptake, dose response, ldlA[mSR-BI] cells, fluorescence, cherry pick (AID 493194).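 Further: CHO cells lacking LDL receptor and overexpressing mouse SR-BI; cellular uptake of fluorescently labeled HDL measured as cell fluorescence.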 To be noted: CHO ldlA[mSR-BI] DiI-HDL uptake fluorescence, 3 h; series mostly up to 35 µM.
For `O=C(c1ccc(S(=O)(=O)NCc2ccco2)cc1)N1CCN(Cc2ccccc2F)CC1`, the call was inactive.

Take `Cc1cc(C)cc(NC(=O)c2ccc3c(c2)CCN3S(C)(=O)=O)c1`: the call was inactive.

Take `CNc1cnn(-c2ccc(C)cc2)c(=O)c1Sc1ccc(C)cc1`: the call was inactive.

For the compound `COCCOC(=O)c1[nH]c2c(c1C)C(=O)CC(c1ccco1)C2` (stereo not drawn), the compound was classed as inactive.

On to `CC[C@H](C)[C@H](NC(=O)c1ccc(Cl)cc1)C(=O)OCC(=O)c1ccc2c(c1)NC(=O)CO2`, for which the outcome was inactive.

For the compound `CCOC(=O)N1CCN(CC(O)COC2CC(C)CCC2C(C)C)CC1` (stereo not drawn), the result was inactive.

Take `O=C(Nc1ccccc1)c1ccc2c(c1)CCN2S(=O)(=O)c1ccccc1`: the outcome was inactive.

For the compound `O=C(NC1CC1)c1ccc(CN(c2ccccc2)S(=O)(=O)c2ccccc2)cc1`, the compound was called inactive.

With `CN(C(=O)c1cc(-n2cnnc2)ccc1Cl)c1ccccc1`, the result was inactive.

As to `CCOc1cc2c3c(c1)C1(C(=O)N3C(C)(C)CC2C)C(C#N)=C(N)N2C(=C1C#N)Nc1ccccc12` (stereo not drawn), the call was inactive.

For the compound `CC1CCCCC1NC(=O)c1nn(C)c2c1CS(=O)(=O)c1ccccc1-2` (stereo not drawn), the call was inactive.

As to `CC[C@@H](C)[C@H](NC(=O)Cc1c(C)c2cc3c(C)c(C)oc3c(C)c2oc1=O)C(=O)O`, the call was inactive.

For `Cc1cc(C)cc(NC(=O)CCc2c(C)nn(-c3ccc(N4CCCCC4)nn3)c2C)c1`, the compound was classed as inactive.

For the compound `Cc1ccccc1C(=O)Nc1cc(NC(=O)c2ccccc2C)cc(C(=O)O)c1`, the compound was classed as inactive.

As to `Cc1cccc(-c2ccc3c(c2)C2CC3CCN2C(=O)OCc2ccccc2)c1` (stereo not drawn), the result was inactive.

For `CC(C)(C)N(Cc1ccccc1)C(=O)COC(=O)CN1C(=O)NC2(CCCC2)C1=O`, the compound was classed as inactive.

As for `O=C(CSc1cn(CCNC(=O)c2cccs2)c2ccccc12)NCC1CCCO1` (stereo not drawn), the compound was classed as inactive.

Take `CCOc1ccc(CCNC(=O)Cn2ncn3nc(-c4ccc(OC)cc4)cc3c2=O)cc1`: the call was inactive.

Consider `CCOc1ccc(NC(=O)CN2CCN(CC(=O)Nc3ccc(N(C)C)cc3)CC2)cc1`, for which the result was inactive.

Take `COc1ccc(CN2CCN(C(=O)c3ccc(S(=O)(=O)NCc4ccco4)cc3)CC2)cc1F`: the compound was classed as inactive.

On to `CCCOc1ccc(C(=O)Nc2ccc(S(=O)(=O)N3C[C@@H]4C[C@@H](C3)c3cccc(=O)n3C4)cc2)cc1`, for which the call was inactive.

As for `O=C(Nc1cccc(S(=O)(=O)N2CCOCC2)c1)C1CCN(S(=O)(=O)c2ccccc2)CC1`, the outcome was inactive.

For the compound `Cc1ccc(-n2nc(C)c3c(C(=O)OCC(=O)N(C)C4CCS(=O)(=O)C4)cc(-c4ccccc4)nc32)cc1` (stereo not drawn), the compound was classed as inactive.

As to `CCC(C(=O)NC1CCCC1)N(C(=O)Cn1nnc(-c2ccc(OC)c(OC)c2)n1)c1cccc(O)c1` (stereo not drawn), the call was inactive.

Regarding `Cc1ccc2c(c1)C(=O)C(=O)N2CC(=O)Nc1ccc(N2CCOCC2)cc1`, the compound was classed as inactive.

Take `Cc1cc(NC(=O)Nc2ccccc2)n(-c2ccccc2)n1`: the compound was classed as inactive.

In the case of `Cc1ccccc1C(=O)NC1CC2CCCC(C1)N2C(=O)Nc1ccccc1` (stereo not drawn), the outcome was inactive.

Consider `COc1ccc(OC)c(NC(=O)CCC(=O)N(Cc2ccc(OC)c(OC)c2)c2nccs2)c1`, for which the call was inactive.

Consider `CCOc1ccccc1NC(=O)C(CC(C)C)NC(=O)C1CCC(C)CC1` (stereo not drawn), for which the result was inactive.

On to `CC1CN(c2oc(COc3ccc(Cl)cc3Cl)nc2C#N)CC(C)O1` (stereo not drawn), for which the outcome was inactive.

As to `O=C(c1ccc(-n2nc(C(F)(F)F)c3c2CCCC3)cc1)N1CCOCC1`, the result was inactive.

With `Cc1cc(CN(C)C(=O)C2CCC(=O)N(CCc3cccc(F)c3)C2)on1` (stereo not drawn), the compound was called inactive.

With `COc1ccc(NC(=O)C2CCN(C(=O)c3ccc(OC)cc3)CC2)cc1`, the outcome was inactive.

In the case of `Cc1cc(C)c(C)c(S(=O)(=O)N2CCN(CC(=O)NC(=O)NCc3ccccc3)CC2)c1C`, the outcome was inactive.

Take `COC(=O)c1cc2c(ccn2-c2ccc(F)cc2)n1Cc1ccc(C#N)cc1`: the outcome was inactive.

For `CCOc1ccc(NC(=O)CN2CCN(CC(=O)Nc3ccc(Cl)c(C(F)(F)F)c3)CC2)cc1`, the result was inactive.

As for `CCOC(=O)Nc1ccc2c(c1)N(C(=O)C(C)N1CCCC1)c1ccccc1CC2` (stereo not drawn), the compound was classed as inactive.

Take `CCC(C)(C)NC(=O)C(c1ccc(C)cc1)N(Cc1cccs1)C(=O)c1ccc2c(c1)OCCO2` (stereo not drawn): the outcome was inactive.
